SARS 3CLpro inh: SARS-CoV 3CLpro protease inhibition; recombinant SARS-CoV 3CLpro, quenched FRET peptide cleavage; AID 1706; actives 0.14% (n = 290,000); inhibition, % at 6 µM; in the data active means inhibition above about 12%
Bead autofluor: flagged as autofluorescent in microsphere protease counterscreen; actives 3.1% (n = 360,000); fluorescence intensity (no concentration beside the values); compound autofluorescence counterscreen, microsphere flow cytometry; hits give high values; AID 624483; in the data active means fluorescence intensity above about 16000; inconclusive means no clear call, values can overlap the other calls
BoNT A protease: inhibitors of Botulinum neurotoxin A light chain protease. multiplex microsphere protease substrate cleavage, flow cytometry. inhibition, % at 10 µM. actives 0.17% (n = 360,000); further: plate controls were buffer without enzyme for full effect and enzyme alone for no effect
VHR inh abs: inhibitors of human VHR1 phosphatase (DUSP3) | P51452 | recombinant VHR phosphatase, pNPP absorbance | inhibition, % at 13.3 µM | actives 0.52% (n = 290,000) | AID 1654; in the data active means inhibition above about 50%
Anthrax LF inh2: blocks Bacillus anthracis lethal factor protease; P15917; multiplex microsphere protease cleavage assay, LF; inhibition, % at 10 µM; actives 0.12% (n = 360,000); further: plate controls were buffer without enzyme for full effect and enzyme alone for no effect
Target sequence (P15917 whole entry, looked up): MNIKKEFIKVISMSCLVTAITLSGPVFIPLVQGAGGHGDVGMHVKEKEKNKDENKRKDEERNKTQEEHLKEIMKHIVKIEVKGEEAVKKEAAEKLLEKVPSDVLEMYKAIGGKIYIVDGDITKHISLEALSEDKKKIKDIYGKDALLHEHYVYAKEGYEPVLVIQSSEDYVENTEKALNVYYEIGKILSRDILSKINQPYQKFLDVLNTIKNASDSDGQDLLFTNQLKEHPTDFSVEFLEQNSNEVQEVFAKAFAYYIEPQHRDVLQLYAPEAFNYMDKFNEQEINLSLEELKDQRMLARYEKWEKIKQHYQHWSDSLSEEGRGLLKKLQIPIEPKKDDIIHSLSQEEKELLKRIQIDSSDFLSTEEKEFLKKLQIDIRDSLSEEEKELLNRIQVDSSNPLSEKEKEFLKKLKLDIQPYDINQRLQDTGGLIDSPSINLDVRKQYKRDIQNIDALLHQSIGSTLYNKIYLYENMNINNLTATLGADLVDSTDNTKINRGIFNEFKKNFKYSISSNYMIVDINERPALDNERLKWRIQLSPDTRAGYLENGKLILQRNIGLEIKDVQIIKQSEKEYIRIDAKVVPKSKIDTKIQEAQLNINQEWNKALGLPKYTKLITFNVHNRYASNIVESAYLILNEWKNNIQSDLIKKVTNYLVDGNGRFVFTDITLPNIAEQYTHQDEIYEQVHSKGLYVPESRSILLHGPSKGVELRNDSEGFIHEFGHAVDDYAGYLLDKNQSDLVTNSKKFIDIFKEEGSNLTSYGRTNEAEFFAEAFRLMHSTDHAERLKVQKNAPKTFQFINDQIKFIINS
BoNT-F LC inh: BoNT F light chain protease inhibition. Multiplex microsphere protease cleavage assay, flow cytometry. inhibition, % at 10 µM. actives 0.22% (n = 360,000); in the data active means inhibition above about 35%, passing the limit was not always enough; inconclusive means no clear call, values can overlap the other calls; further: plate controls were buffer without enzyme for full effect and enzyme alone for no effect
Active calls of the source: *. Only some compounds are listed: those with a hit (about 3.9% of all), similar ones and a draw of the others. Unless noted, no stated cut-off is given here; in the data, active means inhibition above about 30%; inconclusive means no clear call, values can overlap the other calls; inactive means below that.

`O=C(O)C1CCCC2CN3CCc4c([nH]c5ccccc45)C3C(O)C21` (stereo not given) gave SARS 3CLpro inh -3 and VHR inh abs 56*.
`COCCNC(=O)[C@H]1N2C(=O)c3ccccc3C2SC1(C)C` (stereo not given in full) gave SARS 3CLpro inh 4, Bead autofluor 3653, BoNT A protease -3, VHR inh abs 2, Anthrax LF inh2 1 and BoNT-F LC inh -15.
`COc1ccccc1N1CCN(C2CCCN(C(=O)C3=NN(C)C(=O)CC3)C2)CC1` (stereo not given) gave SARS 3CLpro inh -1, Bead autofluor 6277, BoNT A protease 0, VHR inh abs 52*, Anthrax LF inh2 1 and BoNT-F LC inh 2.
O=C(O)CC(CC(=O)NCC(O)c1ccccc1)c1ccccc1 (stereo not given) was read as SARS 3CLpro inh -2, Bead autofluor 3485, BoNT A protease 0, VHR inh abs -2, Anthrax LF inh2 13 and BoNT-F LC inh 7.
CCC1COCCS(=O)(=O)N1Cc1cccc(C(F)(F)F)c1 (stereo not given) was read as SARS 3CLpro inh 6, Bead autofluor 2908, BoNT A protease 1, VHR inh abs 20, Anthrax LF inh2 3 and BoNT-F LC inh -1.
Screening CCOC(=O)c1ccc2c(c1)nc(-c1ccccn1)n2CC returned SARS 3CLpro inh 4, Bead autofluor 3805, BoNT A protease -1, VHR inh abs 4, Anthrax LF inh2 18 and BoNT-F LC inh -12.
Cc1ccc(S(=O)(=O)N2CCOCC2)c2nsnc12 was read as SARS 3CLpro inh 1, Bead autofluor 17116*, BoNT A protease -2, VHR inh abs 12, Anthrax LF inh2 -6 and BoNT-F LC inh -3.
Screening COc1ccc2c(C(=O)CN3CCSCC3)c[nH]c2c1 returned SARS 3CLpro inh -4, Bead autofluor 6542, BoNT A protease 2, VHR inh abs -19, Anthrax LF inh2 2 and BoNT-F LC inh 4.
For CN(C(=O)COC(=O)C(C)(C)Oc1ccc(Cl)cc1)c1c(N)n(Cc2ccccc2)c(=O)[nH]c1=O the results were Bead autofluor inconclusive, BoNT A protease 0, Anthrax LF inh2 1 and BoNT-F LC inh 2.
COc1ccc(Cn2c(/C=C/c3ccccc3)nc3ccccc32)cc1 was read as SARS 3CLpro inh 2, Bead autofluor 24328*, BoNT A protease -1, VHR inh abs 29, Anthrax LF inh2 2 and BoNT-F LC inh -4.
Screening C=CCn1c(O)c(C(CC)=NCCN2CCOCC2)c(=O)[nH]c1=O returned SARS 3CLpro inh 1, Bead autofluor 19747*, BoNT A protease 5, VHR inh abs 36, Anthrax LF inh2 -2 and BoNT-F LC inh 10.
`COc1cc2[nH]c(=S)n(-c3ccccc3)c(=O)c2cc1OC` gave SARS 3CLpro inh 0, Bead autofluor 2671, BoNT A protease -1, VHR inh abs 1, Anthrax LF inh2 -1 and BoNT-F LC inh -7.
O=C(NC1CCCCC1)N1CCC(c2nc3ccccc3[nH]2)CC1 was read as SARS 3CLpro inh -2, Bead autofluor 22032*, BoNT A protease 1, VHR inh abs 28, Anthrax LF inh2 -6 and BoNT-F LC inh 2.
Screening Cc1cc(=O)[nH]c(SCCCOc2ccccc2Cl)n1 returned SARS 3CLpro inh 0, Bead autofluor 20446*, BoNT A protease -2, VHR inh abs 20, Anthrax LF inh2 -1 and BoNT-F LC inh -1.
`COc1ccc(S(=O)(=O)N2CCC(C(=O)NCC3CCCO3)CC2)cc1` (stereo not given) gave SARS 3CLpro inh 0, Bead autofluor 20959*, BoNT A protease 6, VHR inh abs -6, Anthrax LF inh2 0 and BoNT-F LC inh 5.
CCOc1c(Cl)cc(CNCC(C)C)cc1OC was read as SARS 3CLpro inh -1, Bead autofluor 24375*, BoNT A protease inconclusive, VHR inh abs 12, Anthrax LF inh2 -3 and BoNT-F LC inh -7.
`CCOc1ccc(C(=O)NCc2ccco2)cc1Cl` gave SARS 3CLpro inh -4, Bead autofluor 3729, BoNT A protease -2, VHR inh abs 35, Anthrax LF inh2 -12 and BoNT-F LC inh 5.
For COc1ccc(C(=O)c2ccccc2)c(O)c1 the results were SARS 3CLpro inh -3, Bead autofluor 23016*, BoNT A protease -1, VHR inh abs -16, Anthrax LF inh2 -2 and BoNT-F LC inh -3.
COc1cc(NC(=O)C2(C)CCCN(C(C)C)C2)cc(OC)c1OC (stereo not given) was read as Bead autofluor 4007, BoNT A protease 0, Anthrax LF inh2 2 and BoNT-F LC inh -7.
`COc1ccc(NC(=O)CN(Cc2ccccc2)S(C)(=O)=O)cc1` gave SARS 3CLpro inh 2, Bead autofluor 23289*, BoNT A protease 2, VHR inh abs 22, Anthrax LF inh2 0 and BoNT-F LC inh 0.
`CC(C)C[C@@H](CC#N)N1CCN(Cc2ccccc2)CCC1=O` gave SARS 3CLpro inh -3, Bead autofluor 3837, BoNT A protease 0, VHR inh abs 1, Anthrax LF inh2 -10 and BoNT-F LC inh -8.
CCC1Nc2ccccc2-c2nnc(SC)nc2O1 (stereo not given) was read as SARS 3CLpro inh -1, Bead autofluor 2570, BoNT A protease -1, VHR inh abs -2, Anthrax LF inh2 -7 and BoNT-F LC inh -2.
O=C(COc1ccccc1F)c1ccc(O)cc1O was read as SARS 3CLpro inh -3, Bead autofluor 20781*, BoNT A protease 4, VHR inh abs 22, Anthrax LF inh2 -5 and BoNT-F LC inh 6.
O=C1NC[C@H](CCCCN2CCN(Cc3ccccc3)C(=O)C2=O)N(Cc2ccccc2)C1=O was read as Bead autofluor 5642, BoNT A protease 0, Anthrax LF inh2 -11 and BoNT-F LC inh 0.
CCN(CC)CC(C)CNC(=O)CC(C(=O)N1CCc2ccccc21)n1ccnc1 (stereo not given) was read as SARS 3CLpro inh 1, Bead autofluor 11413, BoNT A protease -1, VHR inh abs 0, Anthrax LF inh2 -3 and BoNT-F LC inh -10.
O=C(C/C=N/OCc1ccc(Cl)cc1Cl)c1ccccc1 was read as SARS 3CLpro inh 5 and VHR inh abs 15.
For COC(=O)c1ccc(NC(=O)CSc2nc3ccccc3c(=O)[nH]2)cc1 the results were SARS 3CLpro inh -1, Bead autofluor 20547*, BoNT A protease 0, VHR inh abs 19, Anthrax LF inh2 -1 and BoNT-F LC inh 0.
Screening COc1ccccc1-c1nnc(SCC(=O)Nc2ccc(S(N)(=O)=O)cc2)n1C returned SARS 3CLpro inh -4, Bead autofluor 21773*, BoNT A protease -3, VHR inh abs 18, Anthrax LF inh2 -4 and BoNT-F LC inh -6.

High-throughput results from PubChem.
